Active and inactive are the calls of the source. No stated cut-off is given here; in the data, active means potency below about 10 µM; inactive means the rest.
target: Lysosomal acid glucosylceramidase (Homo sapiens) (UniProt P04062); experiment: Glucocerebrosidase-p2 (AID 348); settings: purified GBA, blue fluorogenic substrate, 40 min
Excerpt: Beta-glucocerebrosidase catalyzes the hydrolysis of beta-glucocerebroside to glucose and ceramide. The inherited deficiency of beta-glucocerebrosidase results in Gaucher disease, which is characterized by a wide variety of symptoms including hepatosplenomegaly, anemia, thrombocytopenia, bony lesions and bone marrow infiltration with characteristic storage cells, known as Gaucher cells. There are also forms of the disorder affecting the central nervous system. Patients with the same genotypes can manifest with diverse clinical presentations and it is believed that improper folding and trafficking of beta-glucocerbrosidase may contribute to the phenotypes observed.
Low molecular weight molecules, acting as chaperones, may potentially restore trafficking of misfolded beta-glucocerebrosidase from the endoplasmic reticulum to the lysosomes, thereby enhancing functional lysosomal beta-glucocerebrosidase activity.
Using normal beta-glucocerebrosidase, an assay was developed to screen for small molecule inhibitors that could potentially act as molecular chaperones on the mutant forms [developed with NIH investigator Dr. Ellen Sidransky#s laboratory]. Two pro-fluorescent substrates were chosen for two screens against a small molecule library. One beta-glucocerebrosidase assay used Resorufin beta-D-Glucopyranoside (Marker Gene Technology Inc.), generating a red fluorescent product. The second assay used […] fluorescent product. The Km for the Resorufin beta-D-Glucopyranoside and Fluorescein di-beta-D-Glucopyranoside were determined to be 71.2 uM and 855 uM, respectively. The IC50 values of Conduritol B Epoxide, a known glucocerebrosidase inhibitor, were determined to be 87.5 uM and 117 uM, respectively. The use of two difference pro-fluorescent substrates in the screens helped to eliminate false positives. All compounds were screened in a titration series resulting in AC50s (e.g., IC50s or EC50s). Data normalization and AC50 calculations were accomplished using GeneData software.
NCGC Assay Protocol Summary
Both enzyme and substrate were diluted in buffer composed of 50mM citric acid/KH2PO4, 10mM sodium taurocholate and 0.01% tween-20 at pH 5.9. The final concentration of the enzyme was 0.2 nM in both assays. The compound library was titrated in 7 to 15 concentrations for the primary screens with a final concentration ranging from 0.6 nM to 50 uM. This particular assay protocol is for the "blue" substrate, and it was performed in 1536-well plate format as follows:
Blue fluorescence substrate assay:
1 uL substrate (final concentration of 80 uM)
Incubate at room temperature (RT) for 40 minutes
3 uL stop solution (1 M NaOH and 1 M glycine in water)
Read the plate in Viewlux plate reader (Ex=365(10) and Em=440(10)).
Potency means the concentration at half of the fitted maximal effect.

Sequence of Lysosomal acid glucosylceramidase (Homo sapiens) (P04062 whole entry, looked up): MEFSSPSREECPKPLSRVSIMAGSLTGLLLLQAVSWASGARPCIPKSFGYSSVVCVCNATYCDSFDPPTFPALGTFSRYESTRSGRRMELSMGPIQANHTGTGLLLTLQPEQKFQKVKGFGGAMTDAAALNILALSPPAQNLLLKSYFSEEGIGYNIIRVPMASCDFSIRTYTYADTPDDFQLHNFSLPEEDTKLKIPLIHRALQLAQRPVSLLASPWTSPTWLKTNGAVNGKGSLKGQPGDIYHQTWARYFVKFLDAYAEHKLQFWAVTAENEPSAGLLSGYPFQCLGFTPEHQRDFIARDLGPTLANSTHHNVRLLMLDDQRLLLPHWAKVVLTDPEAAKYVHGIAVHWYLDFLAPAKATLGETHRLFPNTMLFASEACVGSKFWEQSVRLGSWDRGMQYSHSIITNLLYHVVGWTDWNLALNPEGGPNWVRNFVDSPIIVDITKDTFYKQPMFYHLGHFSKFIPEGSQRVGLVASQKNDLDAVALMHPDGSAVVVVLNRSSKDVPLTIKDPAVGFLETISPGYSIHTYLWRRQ

Potency, inactive:
COc1ccc(-n2c(=O)c(-c3cccs3)nc3cncnc32)cc1 > 11.4 µM
Cc1cnc(CNc2ncnc3ccc(-c4ccoc4)cc23)cn1 > 11.4 µM
O=C(Nc1cccc(F)c1)N1CCC2(CC1)CCN(C(=O)c1cnccn1)CC2 > 11.4 µM
COCC(=O)N1CCC[C@@]2(CCN(Cc3ccccc3OC)C2)C1 > 11.4 µM
O=C(c1csnn1)N1CCC2(CC1)CN(Cc1cc(C(F)(F)F)cc(C(F)(F)F)c1)C2 > 11.4 µM
O=c1c(-c2ccc(Cl)cc2)nc2cnc(N3CCOCC3)nc2n1-c1ccccc1 > 11.4 µM
COc1ccc(NC(=O)N2CCCC3(CCN(C(=O)c4c(C)noc4C)CC3)C2)cc1 > 11.4 µM
O=c1c(-c2ccc(F)cc2)nc2cnc(N3CCNCC3)nc2n1C1CC1 > 11.4 µM
CC(=O)N1CCC2(CCN(Cc3cc(C(F)(F)F)cc(C(F)(F)F)c3)CC2)CC1 > 11.4 µM
O=C(Nc1cccc(F)c1)N1CCCC2(CCN(C(=O)c3ccncc3)CC2)C1 > 11.4 µM
Cc1cnc(CNc2ncncc2-c2c(C)noc2C)cn1 > 11.4 µM
COc1ccc2[nH]cc(CCNc3ncncc3-c3ccc(N(C)C)cc3)c2c1 > 11.4 µM
COc1ncc2ncc(=O)n(Cc3cccs3)c2n1 > 11.4 µM
O=c1cnc2cnc(N3CCNCC3)nc2n1Cc1ccc(F)cc1 > 11.4 µM
Cc1ccccc1-c1cncnc1NCc1cccs1 > 11.4 µM
CC(=O)N1CCC2(CC1)CN(c1ccccc1)C2 > 11.4 µM
Cc1ccccc1-c1cc(N2CCN(C)CC2)ncn1 > 11.4 µM
O=C(Oc1ccccc1)N1CCC2(CC1)CN(c1ccccc1)C2 > 11.4 µM
COc1ccc(-c2nc3cnc(N4CCOCC4)nc3n(-c3ccccc3)c2=O)cc1 > 11.4 µM
CN1CCCC2(CCN(C(=O)c3cccn3C)CC2)C1 > 11.4 µM
COc1ccccc1-c1cncnc1NCCN1CCOCC1 > 11.4 µM
COCCn1c(=O)cnc2cnc(OC)nc21 > 11.4 µM
COc1ccccc1-c1ccc2ncnc(N3CCN(C)CC3)c2c1 > 11.4 µM
CCNc1ncc2nc(C)c(=O)n(-c3ccc(OC)cc3)c2n1 > 11.4 µM
COc1ccc(-c2nc3cnc(N4CCNCC4)nc3n(-c3ccc(OC)cc3)c2=O)cc1 > 11.4 µM
N#Cc1cccc(-c2cc(NCc3cccs3)ncn2)c1 > 11.4 µM
COc1cccc(Nc2ncc3nc(-c4ccc(F)cc4)c(=O)n(C)c3n2)c1 > 11.4 µM
N#Cc1ccccc1-c1ccc2ncnc(N3CCNCC3)c2c1 > 11.4 µM
O=C(c1ccco1)N1CCC2(CC1)CCN(c1ncccn1)CC2 > 11.4 µM
COCC(=O)N1CCC2(CC1)CN(Cc1cc(C(F)(F)F)cc(C(F)(F)F)c1)C2 > 11.4 µM
Cc1cccc(CNc2ncnc3ccc(-c4cccc(C#N)c4)cc23)c1 > 11.4 µM
COc1ccc(-n2c(=O)c(C)nc3cnc(Oc4ccccc4)nc32)cc1 > 11.4 µM
COCC(=O)N1CCC2(CC1)CCN(c1ccccn1)CC2 > 11.4 µM
CC(=O)N1CCC2(CC1)CN(Cc1ccccc1)C2 > 11.4 µM
O=c1c(-c2ccccc2)nc2cnc(N3CCNCC3)nc2n1C1CC1 > 11.4 µM
O=c1c(-c2ccc(F)cc2)nc2cnc(N3CCOCC3)nc2n1C[C@H]1CCCO1 > 11.4 µM
Cn1c(=O)c(-c2ccc(Cl)cc2)nc2cnc(Nc3ccccc3)nc21 > 11.4 µM
CC(=O)N1CCC2(CC1)CCN(C(=O)Nc1cccc(F)c1)CC2 > 11.4 µM
O=C(c1ccco1)N1CCC[C@@]2(CCN(Cc3ccccc3)C2)C1 > 11.4 µM
COc1ccc(-n2c(=O)c(-c3cn(C)c4ccccc34)nc3cnc(N4CCOCC4)nc32)cc1 > 11.4 µM

— PubChem BioAssay (NCATS)
